The whole screen tested about 15,000 sequences, of which about 800 (5.3%) were called active. No stated cut-off is given here; in the data, active = GI50 up to about 1.1 µM and inactive = higher. Not all results are given here. Measured potencies and affinities stand elsewhere.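 Dose response: 5 concentrations. Exposure: 48 h. Format: 96-well plates. Endpoint: linear interpolation; highest concentration if not reached. GI50 marks 50% less growth.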
system: DMS-114; assay: NCI tumour cell line growth inhibition, 48 h

In order of falling GI50:
1. [Bis(aminomethyl)dimethylsilane]dichloroplatinum (II), CHEMBL2146201  12 µM
2. mu-(1,7-nanodiamine-N,N')bis-(cis-aminedichloroplatimum (II)), CHEMBL2146215  6.18 µM
3. [Bis(aminomethyl)tetramethylenesilane]dichloropaltinum(II), CHEMBL2146205  5.89 µM
4. cis-Bis[[(trimethylsilyl)methyl]amino]tetrachloroplatinum(IV), CHEMBL2146191  4.09 µM
5. [Bis(aminomethyl)pentamethylenesilane]dichloropaltinum(II), CHEMBL2146202  4.01 µM
6. [Bis(aminomethyl)diethylsilane]tetrachloroplatinum(IV), CHEMBL2146203  2.23 µM
7. [Bis(aminomethyl)pentamethylenesilane]tetrachloropaltinum(IV), CHEMBL2146204  2 µM
8. [Bis(aminomethyl)tetramethylenesilane]tetrachloropaltinum(IV), CHEMBL2146189  1.91 µM
9. [Bis(aminomethyl)dimethylsilane]tetrachloroplatinum(IV), CHEMBL2146190  1.38 µM
10. [Bis(aminomethyl)ethylmethylsilane]tetrachloroplatinum(IV), CHEMBL2146192  1.17 µM

Reference: ChEMBL document CHEMBL1201862, “PubChem BioAssay data set” (2004)
